Data from PubChem BioAssay (EPA / NIEHS).
Inconclusive results are not listed. Calls of active or inactive are those of the source. The calls were made as follows: active = hit-call score of the fitted dose curve at least 0.9, where 1 is the maximum; inconclusive = response in the unintended direction; inactive = score below 0.9.

Target: human Protein Tyrosine Phosphatase Non-receptor Type 6 (PTPN6), PTPN6 (gene 5777) (UniProt P29350)
Experiment: NVS_ENZ_hPTPN6: NovaScreen (NVS) Enzymatic Assay for human Protein Tyrosine Phosphatase Non-receptor Type 6 (PTPN6) (AID 2283210)
In short: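 Cell-free assay with recombinant PTPN6 expressed in SF9 cells, fluorescent substrate, product separated from substrate by electrophoretic mobility shift; read 1.33 hours after dosing. Primary screen in duplicate at 25 uM, actives retested in concentration series; DMSO baseline.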

human Protein Tyrosine Phosphatase Non-receptor Type 6 (PTPN6), PTPN6 (gene 5777), sequence (P29350 whole entry, looked up): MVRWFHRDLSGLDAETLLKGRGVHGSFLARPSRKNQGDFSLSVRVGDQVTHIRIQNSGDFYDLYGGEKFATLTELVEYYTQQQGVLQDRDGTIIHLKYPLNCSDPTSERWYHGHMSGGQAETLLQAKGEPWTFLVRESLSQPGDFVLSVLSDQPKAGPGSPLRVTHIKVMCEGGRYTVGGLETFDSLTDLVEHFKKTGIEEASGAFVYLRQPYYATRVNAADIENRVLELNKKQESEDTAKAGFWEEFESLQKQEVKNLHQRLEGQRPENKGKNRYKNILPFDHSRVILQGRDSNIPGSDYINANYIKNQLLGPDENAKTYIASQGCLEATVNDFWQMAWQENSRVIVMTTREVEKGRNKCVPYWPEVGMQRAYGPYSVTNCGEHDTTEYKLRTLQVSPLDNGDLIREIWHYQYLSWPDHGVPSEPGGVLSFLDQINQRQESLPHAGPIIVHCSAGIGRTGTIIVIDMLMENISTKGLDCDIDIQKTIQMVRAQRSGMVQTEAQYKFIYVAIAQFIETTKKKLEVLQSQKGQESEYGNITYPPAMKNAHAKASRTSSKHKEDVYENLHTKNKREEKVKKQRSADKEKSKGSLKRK

SMILES | AC50 | outcome
NC(=O)NN=Cc1ccc([N+](=O)[O-])o1 | 10.9 µM (active) | –
CC1(C)C(=O)N(Cl)C(=O)N1Cl | – | inactive
CNC(C)=O | – | inactive
O=C(O)c1cccc(C(=O)O)c1 | – | inactive
NNC(=O)c1ccncc1 | – | inactive
O=S1(=O)CCCO1 | – | inactive
O=C(O)[C@H](O)[C@@H](O)C(=O)O | – | inactive
COS(C)(=O)=O | – | inactive
NC(=O)N1c2ccccc2C=Cc2ccccc21 | – | inactive
c1ccc2ncccc2c1 | – | inactive

Target: human Rho Associated Coiled-coil Containing Protein Kinase 1 (ROCK1), ROCK1 (gene 6093) (UniProt Q13464)
Experiment: NVS_ENZ_hROCK1: NovaScreen (NVS) Enzymatic Assay for human Rho Associated Coiled-coil Containing Protein Kinase 1 (ROCK1) (AID 2283214)
In short: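 Cell-free recombinant human ROCK1 activity assay; fluorescent substrate and product separated by electrophoretic mobility shift, read 1 h after dosing. Screened in duplicate at 25 uM; loss of signal versus DMSO baseline scored as inhibition.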

human Rho Associated Coiled-coil Containing Protein Kinase 1 (ROCK1), ROCK1 (gene 6093), sequence (Q13464 whole entry, looked up): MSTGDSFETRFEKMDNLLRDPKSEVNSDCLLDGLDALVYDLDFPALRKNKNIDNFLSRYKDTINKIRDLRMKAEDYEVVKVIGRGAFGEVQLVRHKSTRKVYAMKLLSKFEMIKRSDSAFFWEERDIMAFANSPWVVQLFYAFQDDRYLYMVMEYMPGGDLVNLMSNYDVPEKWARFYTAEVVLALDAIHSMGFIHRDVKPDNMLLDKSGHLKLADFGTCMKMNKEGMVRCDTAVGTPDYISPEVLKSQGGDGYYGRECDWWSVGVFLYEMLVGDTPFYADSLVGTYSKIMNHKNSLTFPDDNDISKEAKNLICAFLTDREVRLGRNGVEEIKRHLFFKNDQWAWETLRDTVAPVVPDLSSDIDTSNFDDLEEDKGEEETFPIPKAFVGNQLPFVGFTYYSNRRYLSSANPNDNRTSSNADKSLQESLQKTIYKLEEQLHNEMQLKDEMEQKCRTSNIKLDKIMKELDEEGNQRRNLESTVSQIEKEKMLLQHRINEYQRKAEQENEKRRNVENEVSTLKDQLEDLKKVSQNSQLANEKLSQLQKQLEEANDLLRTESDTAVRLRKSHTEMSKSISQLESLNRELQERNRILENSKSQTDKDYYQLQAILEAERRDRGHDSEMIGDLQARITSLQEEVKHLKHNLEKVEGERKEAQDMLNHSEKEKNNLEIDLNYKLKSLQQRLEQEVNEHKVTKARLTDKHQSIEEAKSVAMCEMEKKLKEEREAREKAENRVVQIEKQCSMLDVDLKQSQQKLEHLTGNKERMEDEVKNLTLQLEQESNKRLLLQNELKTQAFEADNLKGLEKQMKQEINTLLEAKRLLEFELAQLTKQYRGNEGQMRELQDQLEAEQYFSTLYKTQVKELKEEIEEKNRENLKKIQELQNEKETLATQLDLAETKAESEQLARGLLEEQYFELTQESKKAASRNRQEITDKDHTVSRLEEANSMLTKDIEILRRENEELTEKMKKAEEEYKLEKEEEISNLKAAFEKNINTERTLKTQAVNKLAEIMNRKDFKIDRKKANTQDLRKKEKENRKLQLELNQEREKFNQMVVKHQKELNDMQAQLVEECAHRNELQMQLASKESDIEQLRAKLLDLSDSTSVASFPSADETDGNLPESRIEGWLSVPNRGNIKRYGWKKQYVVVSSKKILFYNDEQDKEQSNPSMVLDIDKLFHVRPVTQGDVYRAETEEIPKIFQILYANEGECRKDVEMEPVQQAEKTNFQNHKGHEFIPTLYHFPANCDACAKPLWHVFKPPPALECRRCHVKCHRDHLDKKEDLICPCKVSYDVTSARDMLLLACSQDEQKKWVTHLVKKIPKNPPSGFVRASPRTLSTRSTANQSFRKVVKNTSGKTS

SMILES | outcome
CCN(CC)C(=S)SSC(=S)N(CC)CC | inactive
CC(=O)c1ccccc1 | inactive
CCCc1ccccc1 | inactive

Target: human Protein Tyrosine Phosphatase Receptor Type M (PTPRM), PTPRM (gene 5797) (UniProt P28827)
Experiment: NVS_ENZ_hPTPRM: NovaScreen (NVS) Enzymatic Assay for human Protein Tyrosine Phosphatase Receptor Type M (PTPRM) (AID 2283215)
In short: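 Cell-free recombinant PTPRM with fluorogenic substrate; product separated from substrate by electrophoretic mobility shift and read by fluorescence, 1.33 h after dosing. Primary screen single concentration (25 uM) in duplicate; actives retested in concentration series; loss of signal versus DMSO.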

human Protein Tyrosine Phosphatase Receptor Type M (PTPRM), PTPRM (gene 5797), sequence (P28827 whole entry, looked up): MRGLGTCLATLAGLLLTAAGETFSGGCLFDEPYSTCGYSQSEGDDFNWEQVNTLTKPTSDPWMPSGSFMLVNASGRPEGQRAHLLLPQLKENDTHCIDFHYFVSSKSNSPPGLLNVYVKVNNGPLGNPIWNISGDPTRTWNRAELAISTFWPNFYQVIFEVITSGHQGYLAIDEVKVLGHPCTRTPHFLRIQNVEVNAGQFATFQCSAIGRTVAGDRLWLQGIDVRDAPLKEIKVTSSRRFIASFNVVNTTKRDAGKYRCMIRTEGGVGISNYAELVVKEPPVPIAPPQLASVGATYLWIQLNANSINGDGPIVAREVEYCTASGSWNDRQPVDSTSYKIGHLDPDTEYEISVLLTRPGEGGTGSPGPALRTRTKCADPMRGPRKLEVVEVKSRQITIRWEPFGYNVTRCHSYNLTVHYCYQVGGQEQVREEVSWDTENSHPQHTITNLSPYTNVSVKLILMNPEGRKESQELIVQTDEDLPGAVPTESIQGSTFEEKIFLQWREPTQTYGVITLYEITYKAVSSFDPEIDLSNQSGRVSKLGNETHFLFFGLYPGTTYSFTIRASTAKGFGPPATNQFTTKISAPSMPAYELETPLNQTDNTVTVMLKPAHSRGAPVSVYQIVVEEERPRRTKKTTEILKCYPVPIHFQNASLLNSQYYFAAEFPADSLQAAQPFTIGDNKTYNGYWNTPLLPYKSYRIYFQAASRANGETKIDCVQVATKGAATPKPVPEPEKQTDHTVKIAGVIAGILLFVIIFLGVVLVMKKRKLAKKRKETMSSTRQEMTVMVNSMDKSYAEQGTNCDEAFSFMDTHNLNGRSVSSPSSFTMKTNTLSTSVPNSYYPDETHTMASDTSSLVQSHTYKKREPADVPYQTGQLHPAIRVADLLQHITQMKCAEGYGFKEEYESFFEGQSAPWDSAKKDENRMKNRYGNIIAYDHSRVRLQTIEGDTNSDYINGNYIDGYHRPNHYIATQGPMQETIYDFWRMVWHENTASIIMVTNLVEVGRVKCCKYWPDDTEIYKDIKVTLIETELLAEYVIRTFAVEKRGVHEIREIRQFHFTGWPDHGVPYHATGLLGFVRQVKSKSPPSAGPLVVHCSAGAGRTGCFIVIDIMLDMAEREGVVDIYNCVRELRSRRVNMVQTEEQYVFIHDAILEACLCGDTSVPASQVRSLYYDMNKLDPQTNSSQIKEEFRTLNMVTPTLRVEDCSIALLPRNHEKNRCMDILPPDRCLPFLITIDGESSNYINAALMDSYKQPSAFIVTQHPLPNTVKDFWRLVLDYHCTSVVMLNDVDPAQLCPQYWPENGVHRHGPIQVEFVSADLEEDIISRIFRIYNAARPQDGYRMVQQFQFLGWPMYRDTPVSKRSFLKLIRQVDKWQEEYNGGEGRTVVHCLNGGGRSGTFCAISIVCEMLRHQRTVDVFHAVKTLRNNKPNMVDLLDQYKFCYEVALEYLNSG

SMILES | outcome
CCOc1ccc2[nH]cc(C(=O)NCc3ccccc3)c(=O)c2n1 | inactive
NC(=O)N1c2ccccc2C=Cc2ccccc21 | inactive
c1ccc2ncccc2c1 | inactive

Target: rabbit Imidazoline 2 Central (I2C), CKB (gene 100009085) (UniProt P00567)
Experiment: NVS_ENZ_rabI2C: NovaScreen (NVS) Enzymatic Assay for rabbit Imidazoline 2 Central (I2C) (AID 2283228)
In short: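 Rabbit brain membranes, cell-free; readout by filter-based scintillation counting 1.5 hours after dosing, loss of signal vs DMSO. Initial duplicate test at 25 uM, then concentration-response with 50 uM top concentration.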

rabbit Imidazoline 2 Central (I2C), CKB (gene 100009085), sequence (P00567 whole entry, looked up): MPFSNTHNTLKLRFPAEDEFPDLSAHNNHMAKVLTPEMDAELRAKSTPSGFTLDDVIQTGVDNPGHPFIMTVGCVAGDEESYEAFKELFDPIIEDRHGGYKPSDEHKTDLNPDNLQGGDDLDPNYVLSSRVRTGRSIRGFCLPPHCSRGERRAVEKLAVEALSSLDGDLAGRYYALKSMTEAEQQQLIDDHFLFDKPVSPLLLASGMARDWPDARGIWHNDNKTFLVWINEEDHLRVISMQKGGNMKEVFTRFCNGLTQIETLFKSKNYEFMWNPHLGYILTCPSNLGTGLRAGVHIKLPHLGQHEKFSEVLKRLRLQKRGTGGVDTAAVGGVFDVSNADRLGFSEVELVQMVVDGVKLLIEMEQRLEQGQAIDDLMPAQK

SMILES | outcome | AC50
CC(C)C(=O)Nc1ccc([N+](=O)[O-])c(C(F)(F)F)c1 | inactive | –
COc1cc(C(C)C)c2c(c1)S(=O)(=O)N(COc1cc(=O)n3cccc(OCCN4CCCCC4)c3n1)C2=O | inactive | –
NC(=O)N(O)[C@@H]1COc2cc(OCc3ccccc3)ccc21 | – | 19.9 µM (active)
Cc1nccn1-c1ccc(Sc2cccc(C3(C(N)=O)CCOCC3)c2)cc1 | – | 9.43 µM (active)
O=C(O)c1cccc(C[C@@H]2COc3ccc(OCc4nc5cc(F)ccc5s4)cc3[C@@H]2O)c1 | inactive | –
c1ccc2ncccc2c1 | – | 6.6 µM (active)
